# APP transl inh: inhibitors of APP translation via 5'UTR reporter, primary screen, APP 5'UTR luciferase, SH-SY5Y cells; SH-SY5Y APP 5'UTR-luciferase reporter, luminescence; inhibition, % at 2 µM; actives 0.82% (n = 190,000); AID 1285, 2008;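 active means inhibition above a set limit, derived from the sample mean plus 3 SD, cut at about 45% in these data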
# KLF5 inhibitor: KLF5 expression inhibitors, primary screen, DLD-1 cells, luminescence | DLD-1 KLF5 promoter-luciferase reporter | inhibition, % at 5 µM | actives 0.23% (n = 290,000) | AID 1700, 2009;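 active means inhibition above a per-plate limit of that plate's mean compound inhibition plus 3 SD, cut at about 60% in these data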;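 further: 0% = DMSO wells and 100% = LY294002 at 200 µM; higher means less KLF5 promoter-driven luciferase light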
# BaF3 tox: parental Ba/F3 cell viability inhibition, counter-screen for JAK2V617F inhibitor project, murine pro-B, CellTiter-Glo luminescence; CellTiter-Glo ATP luminescence; inhibition, % at 5.6 µM; actives 1.1% (n = 220,000); AID 1486, 2009;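 active means inhibition above a per-campaign cutoff, the mean inhibition of all tested compounds plus 3 SD, cut at about 27% in these data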;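 further: 0% = DMSO wells and 100% = JAK Inhibitor I control wells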
# Ba/F3 V617F tox: reduced viability of JAK2V617F-dependent Ba/F3 cells, primary screen, JAK2V617F inhibitor project, cell-based, Ba/F3 EpoR-JAK2V617F, luminescence | ATP luminescence | inhibition, % at 5.6 µM | actives 1.1% (n = 220,000) | AID 1446, 2008;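 active means inhibition above the campaign mean plus 3 SD over all tested compounds, cut at about 24% in these data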;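 further: cytokine-independent growth of Ba/F3 cells driven by EpoR plus mutant JAK2; 0% = DMSO-treated cells and 100% = JAK inhibitor I control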
# IEC-6 cytotox: cytotoxicity in IEC-6 intestinal epithelial cells, primary screen, cytotoxicity control for KLF5 inhibitor project, cell-based, luminescence. IEC-6 cytotoxicity, luminescence viability. inhibition, % at 5 µM. actives 0.78% (n = 290,000). AID 1825, 2009; in the data active means inhibition above about 22%;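 further: 0% = plate median of test compound wells and 100% = cytotoxic reference compound wells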
# aSyn 5UTR inh: MLPCN primary screen, SNCA 5' untranslated region | actives 0.82% (n = 300,000) | inhibition, % (tested at 7.5 µM) | alpha-synuclein 5'UTR reporter, inhibitor activity; in the data active means inhibition above about 60%;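 further: H4 neuroglioblastoma cells stably carrying SNCA 5'UTR luciferase fusion; 0% = DMSO wells and 100% = positive control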
# BaF3 tox 2: parental Ba/F3 cell viability inhibition, counter-screen for JAK2V617F inhibitor project, murine pro-B, CellTiter-Glo luminescence. AID 1520, 2009. inhibition, % at 5.6 µM. cells kept alive by added IL-3. actives 31% (n = 580). shares compounds with Ba/F3 V617F tox;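 active means cell growth inhibition above the hit limit set in the earlier mutant JAK2 cell screen, cut at about 27% in these data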;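 further: plate controls were DMSO-treated cells for no effect and JAK Inhibitor I control wells for full effect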
# JAK2V617F confrm: viability loss in Ba/F3 EpoR-JAK2V617F cells, confirmation, JAK2V617F inhibitor project, cell-based, luminescence, triplicate; shares compounds with Ba/F3 V617F tox; CellTiter-Glo luminescence; inhibition, % at 5.6 µM; actives 66% (n = 580); AID 1521, 2009;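 active means mean inhibition above the hit cutoff derived in the earlier primary screen, cut at about 25% in these data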;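 further: 0% = DMSO-treated cells and 100% = JAK inhibitor I control wells; higher means lower luminescence from reduced cell ATP and viability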
# Numbers without * were called inactive; x = not tested or not shown. A selection: hits, their analogues and other compounds. The true share with any hit is near 2.2%.
SMILES,APP transl inh,KLF5 inhibitor,BaF3 tox,Ba/F3 V617F tox,IEC-6 cytotox,aSyn 5UTR inh,BaF3 tox 2,JAK2V617F confrm
CCOc1ccc(Nc2nc(N)nc(CCl)n2)cc1,x,-54,10,99*,100*,96*,17,99*
COc1ccc(OCC(=O)Nc2ccccc2N2CCN(C)CC2)cc1,x,17,x,x,2,-13,x,x
C=CCOc1c(Br)cc(CNc2ccc3[nH]c(=O)[nH]c3c2)cc1OCC,3,-1,8,32*,8,3,35*,74*
CCC(C)(C)NC(=O)C(c1ccc(OC)cc1)N(C(=O)CCC(=O)Nc1cc(C)on1)C(C)(C)C (stereo not drawn),x,-2,x,x,1,16,x,x
COc1cc(OC)cc(C(=O)NNC(=S)NC(=O)c2cccnc2)c1,x,-7,x,x,4,-31,x,x
C=COCCCNc1ncnc2sc(-c3ccccc3)cc12,x,-4,x,x,11,-11,x,x
Cc1ccc(Cn2ccsc2=NC(=O)CCl)cc1,-1,-31,4,69*,93*,x,3,97*
CC(=O)c1ccc(Nc2nc(=O)c3cccnc3s2)cc1,4,-85,7,3,1,-124,x,x
CN(Cc1ccccc1)Cc1nc2c(c(=O)n(C)c(=O)n2C)n1CCc1ccccc1,-1,-1,1,-4,0,-12,x,x
Cc1cc(C)c2c(=O)[nH]c(SCC(=O)N3CCOCC3)nc2n1,24,-45,1,-2,-2,-4,x,x
CCOC(=O)c1ccc(NC(=S)NCCC2=CCCCC2)cc1,12,5,-3,81*,3,4,-5,-14
COc1ccc(NC(=O)CSc2nnnn2C2CCCCC2)cc1,x,4,x,x,3,-13,x,x
CCOC(=O)c1cnc2ccc(OCC)cc2c1NCc1ccccc1,8,-37,-5,24*,12,-10,5,31*
COC(=O)Nc1cc(C(=O)c2ccc(Cl)cc2Cl)c[nH]1,x,-13,x,x,5,-7,x,x
Cc1[nH]c2ccccc2c1-c1nc2ccccc2[nH]c1=O,x,-34,x,x,1,-63,x,x
CC1(C)CC(=O)C(C=NCCN2CCN(C(=S)Nc3ccc(F)cc3)CC2)=C(O)C1,0,-3,5,37*,6,-14,23,40*
COc1ccc([C@H]2/C=C\CN(C(=O)[C@H](Cc3ccccc3)NC(=O)OCC3c4ccccc4-c4ccccc43)CC(=O)N2Cc2ccc(F)cc2)cc1,x,x,x,x,x,3,x,x
N=c1c2c3c(sc2ncn1Cc1ccco1)CCCCC3,5,-12,1,25*,4,-25,-5,8
O=C(CSc1ccc2ccccc2c1Br)Nc1cccc(S(=O)(=O)NC2=NCCCCC2)c1,0,4,1,33*,15,64*,3,75*
CC1CCC(C(C)C)C(OC(=O)COC(=O)c2cccn2C)C1 (stereo not drawn),1,-14,3,-1,-2,0,x,x
Cc1ccc(C)c(-n2c(=O)c(C#N)cc3c(=O)n4ccccc4nc32)c1,-3,-9,21,61*,-2,5,-2,-5
O=C(c1ccccc1)c1ccc(Cn2cc(CCCO)nn2)cc1,x,-13,x,x,7,14,x,x
CCOc1ccc(C(=O)N(Cc2ccc(OC)cc2)Cc2cc3cc(OC)ccc3[nH]c2=O)cc1,-20,-18,4,46*,-3,13,-3,-3
Cc1ccc(NC(=O)CCCc2c[nH]c3ccccc23)nc1,x,-15,x,x,-1,-1,x,x
COc1ccc(N(C)S(=O)(=O)c2cccc(C(=O)Nc3ccc(-n4cnnn4)cc3)c2)cc1,1,5,3,40*,4,18,0,26*
CC1Cc2ccccc2N1C1=CC(=O)CCC1 (stereo not drawn),-36,-14,66*,54*,3,-18,x,x
COC(=O)CNC(=O)COC(=O)c1cc(SC)ccc1Cl,-14,-12,3,-1,0,0,x,x

# From PubChem
